# PubChem BioAssay (NCATS)
# Values without a mark were called inactive. Records with an inconclusive call do not appear. Where a call stands in place of a potency, no number is given. Active and inactive are the calls of the source. Unless noted, the call rests on the fitted dose curve; in most records, active means well fitted curve in the direction sought with a large enough effect; inconclusive means small, poorly fitted or top-dose-only effect, or another doubt; inactive means no such curve, though single readings can be large; an effect the other way counts as inactive or inconclusive.
# Key:
# [1] = molecular target: Rap guanine nucleotide exchange factor 3 (Homo sapiens) (UniProt O95398); assay: Counterscreen qHTS for antagonist of cAMP-regulated guanine nucleotide exchange factor 3 (EPAC1) (AID 1645888);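 further: fluorescence loss as bound BODIPY-GDP is released from Rap1B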
# Rap guanine nucleotide exchange factor 3 (Homo sapiens), sequence (O95398 whole entry, looked up): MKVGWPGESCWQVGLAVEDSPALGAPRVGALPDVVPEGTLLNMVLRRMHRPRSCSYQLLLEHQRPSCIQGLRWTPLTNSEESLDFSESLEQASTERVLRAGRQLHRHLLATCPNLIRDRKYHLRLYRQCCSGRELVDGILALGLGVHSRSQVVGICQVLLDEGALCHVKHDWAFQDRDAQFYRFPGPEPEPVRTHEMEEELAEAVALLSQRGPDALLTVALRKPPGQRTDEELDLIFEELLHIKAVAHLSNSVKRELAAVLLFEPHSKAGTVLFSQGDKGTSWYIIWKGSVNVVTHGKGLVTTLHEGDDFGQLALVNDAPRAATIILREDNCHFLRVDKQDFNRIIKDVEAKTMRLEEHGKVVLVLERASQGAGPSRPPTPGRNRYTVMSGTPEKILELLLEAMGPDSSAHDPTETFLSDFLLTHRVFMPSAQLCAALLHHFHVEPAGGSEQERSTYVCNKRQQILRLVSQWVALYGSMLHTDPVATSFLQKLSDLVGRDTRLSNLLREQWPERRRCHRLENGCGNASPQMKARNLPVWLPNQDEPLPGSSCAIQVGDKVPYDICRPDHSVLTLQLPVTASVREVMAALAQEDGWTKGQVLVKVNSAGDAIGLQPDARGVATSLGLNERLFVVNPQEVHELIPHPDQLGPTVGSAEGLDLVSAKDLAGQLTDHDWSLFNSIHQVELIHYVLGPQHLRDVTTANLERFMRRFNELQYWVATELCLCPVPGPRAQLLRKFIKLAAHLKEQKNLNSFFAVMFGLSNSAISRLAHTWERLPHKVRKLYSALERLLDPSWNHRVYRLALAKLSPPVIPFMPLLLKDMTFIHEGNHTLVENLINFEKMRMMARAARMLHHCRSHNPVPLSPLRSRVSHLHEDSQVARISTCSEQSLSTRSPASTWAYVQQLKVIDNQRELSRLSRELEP
# Summary of the method: (§1)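 Rap1B–BODIPY-GDP (250 nM) with 50 uM GDP; compounds pin-transferred to 9.74 nM–152 uM final (activator) or from 7.32 nM upwards (inhibitor). Fluorescence Ex/Em 480/540 nm read at 5 and 30 min, then after adding cAMP or buffer, at room temperature.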
# [2] = molecular target: Cytochrome P450 3A4 (Homo sapiens) (UniProt P08684); assay: qHTS Assay for Activators of Cytochrome P450 3A4 (AID 885); further: nearly all actives have a fitted effect of over 65% in size
# Cytochrome P450 3A4 (Homo sapiens), sequence (P08684 whole entry, looked up): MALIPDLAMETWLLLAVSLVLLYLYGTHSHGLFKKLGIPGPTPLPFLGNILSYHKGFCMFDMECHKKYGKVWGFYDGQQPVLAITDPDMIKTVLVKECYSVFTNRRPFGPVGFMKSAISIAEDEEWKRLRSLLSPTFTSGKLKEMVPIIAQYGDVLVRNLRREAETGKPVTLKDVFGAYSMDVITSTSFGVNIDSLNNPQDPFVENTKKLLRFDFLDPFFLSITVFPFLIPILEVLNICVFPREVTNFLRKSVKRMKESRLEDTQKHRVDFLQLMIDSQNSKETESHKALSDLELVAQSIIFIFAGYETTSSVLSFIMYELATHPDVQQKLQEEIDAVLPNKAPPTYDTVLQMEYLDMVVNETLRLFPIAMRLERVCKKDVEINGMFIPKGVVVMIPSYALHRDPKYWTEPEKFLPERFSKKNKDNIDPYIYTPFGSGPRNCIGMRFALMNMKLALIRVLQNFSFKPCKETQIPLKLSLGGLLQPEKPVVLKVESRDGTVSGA
# Summary of the method: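 20nM CYP3A4 + 25uM Luciferin-PPXE (=KM), 200mM KPO4; cpd 10 min RT; NADPH regen, 60 min RT; stop w/ detection buffer, 20 min; luminescence. Normalized to 57 uM ketoconazole.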
# [3] = molecular target: Ubiquitin carboxyl-terminal hydrolase 1 (Homo sapiens) (UniProt O94782); assay: Inhibitors of USP1/UAF1: Pilot qHTS (AID 504865);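 further: rhodamine fluorescence freed from ubiquitin-rhodamine substrate followed over time; top concentration of the series differs between compounds; nearly all actives have a fitted effect of over 35% in size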
# Summary of the method: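 USP1/UAF1 complex (1nM) preincubated with compound 15 min at room temperature, then Ub-Rho substrate (150nM final) added. Fluorescence read kinetically at 480/540 nm, 6 reads every 60 seconds. Buffer: 50mM HEPES pH 7.8, 0.5mM EDTA, 0.1 mg/ml BSA, 1mM TCEP, 0.01% Tween-20.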
# [4] = molecular target: Rap guanine nucleotide exchange factor 4 (Homo sapiens) (UniProt Q8WZA2); assay: Confirmatory qHTS for antagonist of cAMP-regulated guanine nucleotide exchange factor 4 (EPAC2) (AID 1645885); further: nearly all actives have a fitted effect of over 25% in size; further: potency means the concentration at half of the fitted maximal effect
# Rap guanine nucleotide exchange factor 4 (Homo sapiens), sequence (Q8WZA2 whole entry, looked up): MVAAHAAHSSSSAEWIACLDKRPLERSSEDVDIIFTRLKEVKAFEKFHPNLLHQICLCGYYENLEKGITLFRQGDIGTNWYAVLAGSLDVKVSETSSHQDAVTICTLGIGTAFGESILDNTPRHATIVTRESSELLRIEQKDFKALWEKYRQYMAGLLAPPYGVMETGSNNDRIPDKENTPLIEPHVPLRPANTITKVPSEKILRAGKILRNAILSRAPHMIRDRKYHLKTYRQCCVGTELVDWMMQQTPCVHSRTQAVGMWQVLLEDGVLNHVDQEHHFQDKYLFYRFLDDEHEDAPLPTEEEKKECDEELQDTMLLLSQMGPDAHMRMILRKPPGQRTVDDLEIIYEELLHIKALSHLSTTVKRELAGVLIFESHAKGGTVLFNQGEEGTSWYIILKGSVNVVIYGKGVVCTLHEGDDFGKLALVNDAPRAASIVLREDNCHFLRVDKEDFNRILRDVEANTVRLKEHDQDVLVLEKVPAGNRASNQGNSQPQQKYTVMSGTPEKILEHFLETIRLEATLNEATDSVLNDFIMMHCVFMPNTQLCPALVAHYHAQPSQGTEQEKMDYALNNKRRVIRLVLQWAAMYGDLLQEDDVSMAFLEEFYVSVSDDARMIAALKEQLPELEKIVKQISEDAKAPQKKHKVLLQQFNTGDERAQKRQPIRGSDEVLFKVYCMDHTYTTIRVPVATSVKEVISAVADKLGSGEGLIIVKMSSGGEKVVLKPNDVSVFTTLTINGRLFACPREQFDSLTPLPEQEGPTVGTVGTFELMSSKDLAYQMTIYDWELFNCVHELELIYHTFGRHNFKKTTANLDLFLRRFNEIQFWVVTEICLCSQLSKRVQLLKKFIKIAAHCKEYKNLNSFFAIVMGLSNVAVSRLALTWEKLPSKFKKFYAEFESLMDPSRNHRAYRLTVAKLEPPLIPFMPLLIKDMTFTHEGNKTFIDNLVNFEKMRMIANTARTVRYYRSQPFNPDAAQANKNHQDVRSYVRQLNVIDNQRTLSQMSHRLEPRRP
# [5] = molecular target: Rap guanine nucleotide exchange factor 3 (Homo sapiens) (UniProt O95398); assay: Counterscreen qHTS for agonist of cAMP-regulated guanine nucleotide exchange factor 3 (EPAC1) (AID 1645889); further: nearly all actives have a fitted effect of over 40% in size
# Summary of the method: as §1
# [6] = Counterscreen for APE1 Inhibitors: Fluorescent Dye Displacement Validation Assay (AID 1707)
# Summary of the method: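 Thiazole Orange displacement from dsDNA: 250 nM ThO with 50 nM TAMRA-labelled abasic-site (tetrahydrofuran) duplex in 50 mM Tris-HCl pH7.5, 50mM NaCl, 2 mM MgCl2, 0.01% Tween-20. Loss of endpoint fluorescence (ex 480 nm, em 540 nm) flags DNA binders.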
# [7] = qHTS for differential inhibitors of proliferation of Plasmodium falciparum line 7G8 (AID 1815);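 further: potency means the concentration at half of the fitted maximal effect; parasite growth measured after three days of incubation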
# [8] = qHTS for differential inhibitors of proliferation of Plasmodium falciparum line GB4 (AID 1816); settings: Potency: Plasmodium falciparum GB4 proliferation inhibition;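 further: potency means the concentration at half of the fitted maximal effect; parasite growth measured after 72 h incubation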
# [9] = qHTS for differential inhibitors of proliferation of Plasmodium falciparum line 3D7 (AID 1876); further: potency means the concentration at half of the fitted maximal effect
# [10] = qHTS for differential inhibitors of proliferation of Plasmodium falciparum line Dd2 (AID 1882); settings: Potency: Plasmodium falciparum Dd2 proliferation inhibition; further: series mostly up to about 29 µM; nearly all actives have a fitted effect of over 65% in size
# Summary of the method: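 Dd2-infected erythrocytes (0.3% parasitemia, 2.5% hematocrit final) incubated with compound 72 h at 37 C, 5% CO2; lysed with saponin/Triton buffer containing SYBR Green I, incubated overnight in the dark, then read by fluorescence (485/535 nm). Normalized to 0.29 uM artemisinin and DMSO.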
# [11] = qHTS for differential inhibitors of proliferation of Plasmodium falciparum line W2 (AID 1883); settings: Potency: Plasmodium falciparum W2 proliferation inhibition;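 further: potency means the concentration at half of the fitted maximal effect; parasites grown with compound for 72 h before lysis and staining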
# [12] = qHTS Assay for Modulators of Human Peripheral Myelin Protein 22 (PMP22) Expression/Activity (AID 1967; active means well fitted curve in the direction sought with a large enough effect in the signal ratio; the % refers to the signal ratio)
# Summary of the method: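 MSC80 mouse Schwann cells stably carrying Pmp22 promoter–green click beetle luciferase plus EF-alpha–red luciferase control were dosed for 24h at 37 °C. Dual-colour luminescence was filter-overlap corrected; %Activity came from green/red ratio versus untreated cells.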
# [13] = molecular target: Ferritin light chain (Equus caballus) (UniProt P02791); assay: qHTS Validation Assay for Identification of Novel General Anesthetics (AID 2323); further: series mostly up to about 77 µM
# Ferritin light chain (Equus caballus), sequence (P02791 2-175 limits assumed): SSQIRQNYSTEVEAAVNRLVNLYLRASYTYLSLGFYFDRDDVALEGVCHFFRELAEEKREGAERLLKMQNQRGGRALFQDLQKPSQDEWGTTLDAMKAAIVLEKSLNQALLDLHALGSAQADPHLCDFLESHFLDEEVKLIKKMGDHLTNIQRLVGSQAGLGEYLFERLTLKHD
# Summary of the method: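 Competitive displacement of profluorescent 1-aminoanthracene (1-AMA, 50% saturated solution in PBS) from 10 uM horse-spleen apoferritin. Compounds incubated 10 min at room temperature; fluorescence read at 380 nm excitation/535 nm emission, normalized to free 1-AMA and complex, fitted with four-parameter Hill equation.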
# [14] = molecular target: ATP-dependent DNA helicase Q1 (Homo sapiens) (UniProt P46063); assay: qHTS Validation Assay for Inhibitors of RecQ-Like Dna Helicase 1 (RECQ1) (AID 2353)
# ATP-dependent DNA helicase Q1 (Homo sapiens), sequence (P46063 whole entry, looked up): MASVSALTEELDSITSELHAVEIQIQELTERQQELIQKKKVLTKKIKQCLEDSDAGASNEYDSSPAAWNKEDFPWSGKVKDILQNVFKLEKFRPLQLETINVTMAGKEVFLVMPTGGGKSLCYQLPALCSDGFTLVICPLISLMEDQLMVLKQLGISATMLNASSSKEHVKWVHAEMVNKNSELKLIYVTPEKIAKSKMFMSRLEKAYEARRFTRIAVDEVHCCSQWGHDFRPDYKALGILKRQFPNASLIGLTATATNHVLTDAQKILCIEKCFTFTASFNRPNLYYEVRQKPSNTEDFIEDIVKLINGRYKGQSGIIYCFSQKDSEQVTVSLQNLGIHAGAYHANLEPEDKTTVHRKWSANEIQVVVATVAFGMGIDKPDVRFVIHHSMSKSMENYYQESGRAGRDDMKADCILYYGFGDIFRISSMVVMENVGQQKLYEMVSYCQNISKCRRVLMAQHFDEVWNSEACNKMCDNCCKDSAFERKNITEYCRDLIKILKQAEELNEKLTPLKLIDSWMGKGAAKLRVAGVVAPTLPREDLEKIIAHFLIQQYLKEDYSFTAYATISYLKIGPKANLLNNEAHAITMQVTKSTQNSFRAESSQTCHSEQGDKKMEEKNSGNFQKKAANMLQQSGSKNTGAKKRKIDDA
# Summary of the method: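 50 nM RECQ1T1 preincubated 15 min with compound in Tris pH 8.0 buffer with MgCl2, DTT, Tween-20 and 2.5 ug/ml poly(dI-dC); started with 200 nM TAMRA/BHQ-2 forked duplex and 2 mM ATP. Unwinding read as fluorescence (525/598 nm), two reads 2 h apart.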
# [15] = molecular target: RecQ-like DNA helicase BLM (Homo sapiens) (UniProt P54132); assay: qHTS Validation Assay for Inhibitors of Bloom's syndrome helicase (BLM) (AID 2364)
# RecQ-like DNA helicase BLM (Homo sapiens), sequence (P54132 whole entry, looked up): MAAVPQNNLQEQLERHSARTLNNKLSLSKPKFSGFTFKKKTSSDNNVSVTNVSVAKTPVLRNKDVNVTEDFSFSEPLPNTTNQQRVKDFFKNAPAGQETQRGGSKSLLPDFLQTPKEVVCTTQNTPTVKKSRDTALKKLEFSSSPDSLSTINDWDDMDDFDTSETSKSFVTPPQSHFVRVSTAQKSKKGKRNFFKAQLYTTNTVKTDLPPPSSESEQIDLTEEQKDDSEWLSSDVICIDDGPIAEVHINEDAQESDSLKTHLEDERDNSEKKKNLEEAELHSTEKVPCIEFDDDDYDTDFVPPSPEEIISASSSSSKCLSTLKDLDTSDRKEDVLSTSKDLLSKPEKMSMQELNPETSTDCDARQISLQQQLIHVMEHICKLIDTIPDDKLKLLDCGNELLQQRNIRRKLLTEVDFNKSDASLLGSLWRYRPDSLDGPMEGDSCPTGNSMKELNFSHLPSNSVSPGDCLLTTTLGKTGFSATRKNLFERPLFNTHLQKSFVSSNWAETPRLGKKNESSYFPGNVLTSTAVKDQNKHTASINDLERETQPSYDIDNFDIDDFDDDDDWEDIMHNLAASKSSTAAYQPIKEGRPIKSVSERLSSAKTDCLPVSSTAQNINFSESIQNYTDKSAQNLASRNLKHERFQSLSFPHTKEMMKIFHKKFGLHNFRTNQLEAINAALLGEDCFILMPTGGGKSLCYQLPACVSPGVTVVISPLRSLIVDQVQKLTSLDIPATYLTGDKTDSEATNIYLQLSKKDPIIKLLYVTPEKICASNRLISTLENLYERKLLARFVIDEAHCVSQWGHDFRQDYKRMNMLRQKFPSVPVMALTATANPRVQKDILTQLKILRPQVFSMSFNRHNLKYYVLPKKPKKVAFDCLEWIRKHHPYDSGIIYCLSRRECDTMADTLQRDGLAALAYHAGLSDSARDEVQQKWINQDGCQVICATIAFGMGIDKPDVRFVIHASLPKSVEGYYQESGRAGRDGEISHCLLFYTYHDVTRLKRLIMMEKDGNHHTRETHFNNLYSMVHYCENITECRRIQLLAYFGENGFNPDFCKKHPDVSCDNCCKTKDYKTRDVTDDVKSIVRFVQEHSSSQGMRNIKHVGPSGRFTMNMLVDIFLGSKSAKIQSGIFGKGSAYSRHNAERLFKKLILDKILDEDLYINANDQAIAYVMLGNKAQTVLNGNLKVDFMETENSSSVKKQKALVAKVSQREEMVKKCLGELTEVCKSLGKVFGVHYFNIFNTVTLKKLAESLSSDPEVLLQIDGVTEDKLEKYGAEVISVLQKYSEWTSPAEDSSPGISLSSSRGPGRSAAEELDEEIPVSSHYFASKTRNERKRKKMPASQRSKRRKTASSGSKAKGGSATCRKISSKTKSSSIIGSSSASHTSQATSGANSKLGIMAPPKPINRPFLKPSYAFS
# Summary of the method: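 50 nM BLM preincubated 15 min at room temperature with compound in pH 8.0 Tris buffer containing 2.5 ug/ml poly(dI-dC); started with 200 nM TAMRA/BHQ-2 forked duplex and 2 mM ATP (final). Unwinding read as TAMRA fluorescence increase, two reads 2 h apart.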
# [16] = Validation screen for small molecules that induce DNA re-replication in MCF 10A normal breast cells (AID 463097); further: nearly all actives have a fitted effect of over 60% in size
# Summary of the method: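 Readout: Hoechst nuclear fluorescence intensity, 405 ex / 500-530 em, by scanning plate imager; re-replication scored as increase in nuclei with elevated DNA content. Cells exposed to compound 48 hr, 37 C, 5% CO2 beforehand.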
# [17] = molecular target: Thyrotropin receptor (Homo sapiens) (UniProt P16473); assay: qHTS Assay for Antagonists of the Thyroid Stimulating Hormone Receptor (AID 488980); further: series mostly up to about 58 µM
# Summary of the method: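 HEK293 cells transfected with human TSHR, suspended in HEPES-buffered HBSS with 70 uM RO 20-1724, were treated with compounds plus TSH at EC80 (4 nM final). cAMP was measured by competitive HTRF (cryptate anti-cAMP antibody, cAMP-d2 acceptor).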
# [18] = molecular target: Galactokinase (Homo sapiens) (UniProt P51570); assay: qHTS Validation Assay for Inhibitors of Human Galactokinase (GALK) (AID 493189)
# Galactokinase (Homo sapiens), sequence (P51570 whole entry, looked up): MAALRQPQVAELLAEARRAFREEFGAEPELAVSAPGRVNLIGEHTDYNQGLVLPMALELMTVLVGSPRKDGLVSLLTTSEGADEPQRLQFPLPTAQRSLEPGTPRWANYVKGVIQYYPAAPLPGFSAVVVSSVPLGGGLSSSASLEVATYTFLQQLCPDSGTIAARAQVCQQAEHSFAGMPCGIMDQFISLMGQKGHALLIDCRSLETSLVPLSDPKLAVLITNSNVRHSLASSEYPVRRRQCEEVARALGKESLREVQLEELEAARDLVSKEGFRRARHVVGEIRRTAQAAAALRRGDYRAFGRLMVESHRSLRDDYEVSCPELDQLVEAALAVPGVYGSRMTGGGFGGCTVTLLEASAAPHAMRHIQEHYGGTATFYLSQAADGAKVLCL
# Summary of the method: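 GALK (5 nM) with 35 uM ATP and 100 uM galactose in HEPES pH8.0, MgCl2, NaCl, DTT, BSA; 1 h at room temperature. Residual ATP read by Kinase-Glo Plus luminescence after 10 min.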
# [19] = Validation screen for small molecules that induce DNA re-replication in SW480 colon adenocarcinoma cells (AID 504364)
# Summary of the method: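 250 cells/well; compound pinned in; 48 hr, 37 C, 5% CO2; Hoechst added, 40 min; nuclear fluorescence imaged, 405 ex / 500-530 em; re-replication scored as increase in high-intensity nuclei.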
smiles,measurement,setting,value
CCc1ccccc1NC1c2ccccc2C(=O)N1Cc1ccco1 (stereo unspecified),"activity change, negative = inhibition",[1],-4.2% [at 30.8 µM]
COc1ccc(/C=C/C(=O)c2cccs2)c(OC)c1,outcome,[2],inactive
same,Potency,[3],inactive
same,Potency,[4],inactive
COc1ccc(-c2nc3ccccc3nc2-c2ccccc2)cc1OC,Potency,[1],inactive
O=C(NCc1ccc(OC(F)(F)F)cc1)c1cccc2c1C(=O)c1ccc(N3CCCC3)cc1S2(=O)=O,Potency,[4],inactive
same,activation,[5],20% [at 30.8 µM]
COc1cccc(C2=NN(C(=O)c3ccco3)C(c3ccco3)C2)c1 (stereo unspecified),Potency,[4],inactive
same,Potency,[1],inactive
same,Potency,[5],inactive
Cc1ccnc(NCc2cccc3ccccc23)c1,Potency,[4],inactive
same,Potency,[1],inactive
same,Potency,[5],inactive
COc1ccc(/C=N/n2cnc3c([nH]c4ccc(F)cc43)c2=O)cc1CN1CCCC1,Potency,[5],inactive
COC(=O)C(C)Sc1nc2ccsc2c(=O)n1Cc1ccccc1 (stereo unspecified),Potency,[4],26.9 µM (active)
same,Potency,[1],inactive
CCC(=O)N(CCC(c1ccccc1)c1ccco1)Cc1cccs1 (stereo unspecified),Potency,[1],inactive
CN1CCN(CC/C=C2/c3ccccc3Sc3ccc(S(=O)(=O)N(C)C)cc32)CC1,outcome,[6],inactive
same,Potency,[7],7.08 µM (active)
same,Potency,[8],11.2 µM (active)
same,Potency,[9],10 µM (active)
same,Potency,[10],inactive
same,Potency,[11],5.01 µM (active)
same,outcome,[12],inactive
same,outcome,[13],inactive
same,outcome,[14],inactive
same,Potency,[15],inactive
same,Potency,[16],inactive
same,outcome,[17],inactive
same,outcome,[18],inactive
same,Potency,[19],inactive
